From PubChem BioAssay
An excerpt weighted towards active compounds, which were near 1.3% of everything screened.
SARS PLP yeast – blocks SARS-CoV papain-like protease in a yeast assay | S. cerevisiae expressing SARS-CoV PLpro, growth rescue | Potency, µM (top dose mostly 32.9 µM), for the others: at the highest dose activity, positive = growth rescue, actives largely listed as activators | hit rate 0.19% among 330,000; calls by dose curve; also: 0% is about no effect; nearly all actives have a fitted effect of over 55% in size
AmpC detergent – inhibitors of E. coli AmpC beta-lactamase with detergent | P00811 | AmpC hydrolysis of nitrocefin, absorbance 480 nm, 0.01% Triton | Potency, µM (series often up to 114 µM), for inactives: at the top dose activity change, negative = inhibition, usual class: inhibitors | hit rate 0.041% among 370,000;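 also: 0% = no-compound wells and -100% = no-enzyme wells; nearly all actives have a fitted effect of over 25% in size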
Target sequence (P00811 whole entry, looked up): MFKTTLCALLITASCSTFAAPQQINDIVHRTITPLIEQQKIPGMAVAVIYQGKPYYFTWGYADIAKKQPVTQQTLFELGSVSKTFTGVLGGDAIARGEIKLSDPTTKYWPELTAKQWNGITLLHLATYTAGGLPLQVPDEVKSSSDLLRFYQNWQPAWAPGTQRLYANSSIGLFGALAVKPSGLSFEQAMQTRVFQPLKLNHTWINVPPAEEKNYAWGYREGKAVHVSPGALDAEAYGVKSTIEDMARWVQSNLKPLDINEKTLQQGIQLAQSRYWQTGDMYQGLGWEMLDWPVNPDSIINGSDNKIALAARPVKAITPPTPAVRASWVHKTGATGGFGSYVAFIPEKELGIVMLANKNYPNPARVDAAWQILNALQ
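AmpC (5.3 nM in the dispensed reagent) in 20 mM phosphate pH 7.0 with 0.01% (detergent screen) or 0.0001% Triton X-100 was preincubated with compounds for 15 min at room temperature. Nitrocefin was then added from an 800 uM solution, and hydrolysis was followed at 480 nm.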
VACV Venus inh – inhibitors of vaccinia virus (Venus reporter). Vaccinia virus Venus reporter expression, fluorescence. Potency, µM (series often up to 36.5 µM), inactives show top-dose activity change, negative = inhibition, most hits filed as inhibitors. hit rate 0.46% among 330,000; calls by dose curve; tested in A549 cells; also: % is scaled to controls: 0 for no effect and ±100 for the full control effect; nearly all actives have a fitted effect of over 30% in size
AmpC no deterg – inhibitors of E. coli AmpC beta-lactamase without detergent; P00811; AmpC nitrocefin hydrolysis, absorbance 480 nm, 0.0001% Triton; Potency, µM (highest dose often 57.1 µM), inactives show at the top dose activity change, negative = inhibition, hits mostly inhibitors; hit rate 0.52% among 330,000;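 also: plate controls were no compound for no effect and no enzyme for full effect; nearly all actives have a fitted effect of over 20% in size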
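AmpC (5.3 nM in the dispensed reagent) in 20 mM phosphate pH 7.0 with 0.01% (detergent screen) or 0.0001% Triton X-100 was preincubated with compounds for 15 min at room temperature. Nitrocefin was then added from an 800 uM solution, and hydrolysis was followed at 480 nm.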
Vaccinia mCherry – inhibitors of vaccinia virus infection (mCherry reporter signal); hit rate 0.63% among 310,000; Potency, µM (top dose mostly 36.5 µM), inactives show top-dose activity change, negative = inhibition, actives largely listed as inhibitors; AID 720579; Vaccinia virus mCherry reporter infection, fluorescence; calls by dose curve; tested in A549 cells; also: % is scaled to controls: 0 for no effect and ±100 for the full control effect; nearly all actives have a fitted effect of over 35% in size
AMA1-RON2 inh – inhibitors of Plasmodium falciparum AMA1-RON2 interaction; AlphaScreen AMA1-biotinylated RON2 peptide binding; Potency, µM (titrated, usually from 58.2 µM), for the others: top-dose activity change, negative = inhibition, actives largely listed as inhibitors; hit rate 0.2% among 360,000; AID 720542;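 also: 0% = vehicle wells and -100% = peptide control; nearly all actives have a fitted effect of over 45% in size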
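AMA1 (3D7) with his tag at 25 nM final met compounds first, then biotinylated RON2 peptide at 25 nM; detection used donor plus acceptor beads, 10 µg/mL apiece, read by AlphaScreen after 30 min at room temperature.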
Active calls of the source: *; [ ] = dose if it differs, or a comment. Unless noted, calls follow the shape of the dose curve; as a rule, active = well fitted curve in the direction sought with a large enough effect; inconclusive = small, poorly fitted or top-dose-only effect, or another doubt; inactive = no such curve, though single readings can be large; an effect the other way counts as inactive or inconclusive. Potency is read from the fitted curve at half-maximal effect.

Screening C/C(=N\NC(=O)c1nn(C)c(C)c1Br)c1cccc(NC(=O)c2ccoc2C)c1 returned SARS PLP yeast -8%, AmpC detergent inconclusive, VACV Venus inh -7%, AmpC no deterg 32µM*, Vaccinia mCherry inactive and AMA1-RON2 inh 9%.
For CC/C=C1/N=C2C(=O)N(C)C(=O)N=C2N(C)N1 the results were VACV Venus inh 2.2µM* and Vaccinia mCherry 1.8µM*.
Screening Cc1ccc(-c2noc(CN(C3CCCCC3)S(=O)(=O)c3ccc(F)cc3)n2)cc1 returned AmpC detergent 18%, VACV Venus inh -16% and Vaccinia mCherry -8%.
For O=C(NC(c1ccccc1)c1ccc2ccccc2n1)C1CCN(CCOc2ccc(Cl)cc2)CC1 (stereo not given) the results were VACV Venus inh 10µM*, Vaccinia mCherry inconclusive and AMA1-RON2 inh 33%.
For COc1ccc(Cl)cc1NC(=O)C(C)OC(=O)c1ccc(NS(=O)(=O)c2ccc3[nH]c(=O)[nH]c3c2)cc1 (stereo not given) the results were SARS PLP yeast 6%, AmpC detergent -9%, VACV Venus inh 0%, AmpC no deterg 3.5µM*, Vaccinia mCherry -14% and AMA1-RON2 inh -13%.
For Cc1cccc(-c2cccc(C(=O)N3CCc4c(cnc(C)c4CNC(=O)c4cncs4)C3)c2)c1 the results were VACV Venus inh -10% and Vaccinia mCherry -20%.
For CC[C@@]1(O)C(=O)OCc2c1cc1n(c2=O)Cc2cc3ccccc3nc2-1 the results were SARS PLP yeast -3%, AmpC detergent 2%, VACV Venus inh inconclusive, AmpC no deterg -14% and Vaccinia mCherry inconclusive.
Screening N#CC1=C2SCN(c3ccccc3)CN2C(=O)CC1c1c(Cl)cccc1Cl (stereo not given) returned SARS PLP yeast 3%, AmpC detergent -17%, VACV Venus inh -11%, AmpC no deterg 28µM*, Vaccinia mCherry -11% and AMA1-RON2 inh 8%.
Screening N#Cc1ccc2c(c1)C[C@]1(CCCCN3C(=O)c4ccccc4C3=O)Oc3c(c(=O)oc4ccc(F)cc34)C2O1 returned SARS PLP yeast -13%[6.58 µM], AmpC detergent 1%[22.9 µM] and AmpC no deterg -23%[11.4 µM].
For COc1cc2c(cc1OC)CN(C(=O)[C@@H]1C[C@H](NCc3cn(C)c4ccccc34)CN1C1Cc3ccccc3C1)CC2 the results were VACV Venus inh 1% and Vaccinia mCherry -1%.
Screening COc1ccc(CCNc2ncnc3sc(C(=O)N4CCCCC4)c(C)c23)cc1OC returned VACV Venus inh -20% and Vaccinia mCherry -23%.
COc1cc(-c2cc(C)c3c(OC)ccc(OC)c3n2)cc2c1OCCN(C(=O)Cn1nc(C)cc1C)C2 was read as VACV Venus inh -4% and Vaccinia mCherry -20%.
CCOC(=O)N1CCC(Nc2c(NCCCOC)c(=O)c2=O)CC1 was read as SARS PLP yeast 29%, AmpC detergent 0%, AmpC no deterg 0.25µM* and AMA1-RON2 inh 18%.
`COc1ccc(N=C2NC(=O)/C(=C\C=C\c3ccco3)S2)cc1` gave SARS PLP yeast -1%, AmpC detergent 2%, VACV Venus inh -3%, AmpC no deterg -41%, Vaccinia mCherry -14% and AMA1-RON2 inh 0%.
Screening CN(C(=O)c1ccc(NC(=O)Cc2ccc(NC(=O)C3CCN(C(=O)CCc4ccccc4)CC3)cc2)cc1)C1CCCC1 returned VACV Venus inh -9%, Vaccinia mCherry inactive and AMA1-RON2 inh -8%.
For CCOc1ccccc1NC(=O)CSc1ccc(-c2ccco2)nn1 the results were SARS PLP yeast -3%, AmpC detergent 0%, VACV Venus inh -16%, AmpC no deterg 32µM*, Vaccinia mCherry -24% and AMA1-RON2 inh -14%.
`CN1Cc2c(N3CCOCC3)nc3sc(C#N)c(N)c3c2CC1(C)C` gave SARS PLP yeast 1%, AmpC detergent -1%, VACV Venus inh -8%, AmpC no deterg -12%, Vaccinia mCherry -5% and AMA1-RON2 inh -7%.
`Cc1ccc(/C=N/Nc2cn[nH]c(=O)n2)o1` gave SARS PLP yeast 0%, AmpC detergent -3%, VACV Venus inh -12%, AmpC no deterg -33%, Vaccinia mCherry -9% and AMA1-RON2 inh 44%.
For Cc1cc(/C=C2\SC(=S)NC2=O)c(C)n1-c1ccccc1 the results were SARS PLP yeast -1%, AmpC detergent 8%, VACV Venus inh 8%, AmpC no deterg -43%, Vaccinia mCherry -23% and AMA1-RON2 inh -24%.
For O=C(O)c1ccc(/C=N/NC(=O)c2ccc(CN3c4cccc5cccc(c45)S3(=O)=O)cc2)cc1 the results were SARS PLP yeast 0%, AmpC detergent -13%, AmpC no deterg 28µM* and AMA1-RON2 inh 68%.
For CN(CC(=O)NC(=O)NCc1ccccc1)Cc1cccc(Cl)c1Cl the results were SARS PLP yeast -34%, AmpC detergent -12%, VACV Venus inh inconclusive, AmpC no deterg -10%, Vaccinia mCherry 14µM* and AMA1-RON2 inh -7%.
COc1cc(-c2ccc3c(=O)c4ccccc4n(C)c3c2)cc(OC)c1OC was read as SARS PLP yeast -4%, AmpC detergent -18%, VACV Venus inh inconclusive, AmpC no deterg 146%, Vaccinia mCherry -19% and AMA1-RON2 inh 48%.
Screening COc1cccc(CN2CCC3(CCC(CNC(=O)c4ccco4)O3)CC2)c1OC (stereo not given) returned VACV Venus inh 5% and Vaccinia mCherry -7%.
CC(C)(C)C(=O)Nc1ccc(C(=O)N/N=C/c2ccccc2OC(=O)c2ccc(Cl)cc2)cc1 was read as SARS PLP yeast 5%, AmpC detergent -21%, VACV Venus inh inconclusive, AmpC no deterg 0%, Vaccinia mCherry 7.9µM* and AMA1-RON2 inh 22%.
CC(=O)Oc1ccc2ccc(=O)oc2c1 was read as SARS PLP yeast 0%, AmpC detergent 8%, VACV Venus inh 0.0025µM*, AmpC no deterg -3%, Vaccinia mCherry 100µM* and AMA1-RON2 inh 5%.
For COc1ccc(CC(=O)N2CCN(C(=O)Cc3ccc(OC)cc3)CC2)cc1 the results were SARS PLP yeast 2%, AmpC detergent -15%, VACV Venus inh -8%, AmpC no deterg 0%, Vaccinia mCherry inactive and AMA1-RON2 inh 1%.
`CC1CCc2nn(CC(=O)NC3CCCC(C)C3C)cc2C1` (stereo not given) gave SARS PLP yeast -7%, AmpC detergent -8%, VACV Venus inh -10%, AmpC no deterg 1µM*, Vaccinia mCherry -7% and AMA1-RON2 inh 2%.
`COc1cccc(C2C(C(=O)Nc3cccnc3)=C(C)Nc3nc(SCc4ccccc4)nn32)c1` (stereo not given) gave AmpC detergent 7%, VACV Venus inh -2% and Vaccinia mCherry -5%.
For COc1cc(/C=N/NC(=O)CSc2cc(C)c(Br)cc2C)ccc1O the results were SARS PLP yeast -8%, AmpC detergent 2%, AmpC no deterg -55% and AMA1-RON2 inh 56%.
CCc1c(C)sc2c1CCN(C(=O)Nc1ccccc1Cl)C2c1ccc(OC)cc1 (stereo not given) was read as AmpC detergent 5%, VACV Venus inh 9% and Vaccinia mCherry -14%.
CCc1cccc2c(C(=O)CSc3nncn3-c3ccccc3OC)c[nH]c12 was read as SARS PLP yeast 13µM*, AmpC detergent inconclusive, VACV Venus inh -2%, AmpC no deterg -4%, Vaccinia mCherry -29% and AMA1-RON2 inh 23%.
O=C(CSc1nc(-c2ccccc2)nc2c1Cc1ccccc1O2)Nc1ccc(C(=O)O)cc1 was read as SARS PLP yeast 1%, AmpC detergent inconclusive, VACV Venus inh -5%, AmpC no deterg -29%, Vaccinia mCherry -1% and AMA1-RON2 inh 8%.
Screening CCCc1cc(C(=O)Nc2cccc(C(C)=O)c2)no1 returned SARS PLP yeast -18%, AmpC detergent 3%, VACV Venus inh 1%, AmpC no deterg -7%, Vaccinia mCherry inactive and AMA1-RON2 inh 8%.
